Source: PubChem (several laboratories)
Hits are enriched below; roughly 27% of the tested compounds scored in any of these assays.
CYP2C9 act: CYP2C9 (human) activation; P11712; recombinant CYP2C9, luciferin-H conversion, luminescence; active compounds read high; factor 1 = untreated enzyme, 0 = blocked; activation factor at 5 µM; 96,000 tested, 1.4% active; AID 1024;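 active = activation factor of 2 or more for CYP2C9 at a 5 µM dose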
Cav32 inh: blocks human Cav3.2 T-type calcium channel; O95180; Cav3.2-expressing cells, Fluo-4 calcium fluorescence FDSS; active compounds read low; B-score at 10 µM; 100,000 tested, 4% active; AID 449739;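 active = single-dose well whose peak fluorescence ratio is a statistical outlier from its plate by either plate-standardised score or position-corrected B-score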
CYP2C9 inhib: blocks human cytochrome P450 2C9 | P11712 | inhibition, % at 5 µM | CYP2C9 Supersomes, luciferin-H conversion, luminescence | AID 777 | 96,000 tested, 20% active;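 active = blocking of liver enzyme CYP2C9 beyond about 50% at 5 µM, limit read from the data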
CYP2C19 act: increases human CYP2C19 enzyme activity; activation factor at 5 µM; P33261; 96,000 tested, under 10 active; AID 1025; recombinant CYP2C19, luciferin-H EGE luminescence; active compounds read high; 0 = fully inhibited enzyme, 1 = untreated enzyme;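 active = activation factor of at least 2 at 5 µM in the primary screen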
PTK2B oligo ant: Pyk2 (human) oligomerization antagonism; Q293 cells, Pyk2 FERM NanoBiT luminescence; active compounds read low; z-score (the deposit names both 25 µM and 10 µM); 99,000 tested, 0.83% active;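 active = Z-score of -3 or lower, scaled per plate to the spread of control and sample wells; inactive = z-score above -3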;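 note: negative z-score means lost luminescence so less FERM oligomerization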
Target sequence (Q14289 whole entry, looked up): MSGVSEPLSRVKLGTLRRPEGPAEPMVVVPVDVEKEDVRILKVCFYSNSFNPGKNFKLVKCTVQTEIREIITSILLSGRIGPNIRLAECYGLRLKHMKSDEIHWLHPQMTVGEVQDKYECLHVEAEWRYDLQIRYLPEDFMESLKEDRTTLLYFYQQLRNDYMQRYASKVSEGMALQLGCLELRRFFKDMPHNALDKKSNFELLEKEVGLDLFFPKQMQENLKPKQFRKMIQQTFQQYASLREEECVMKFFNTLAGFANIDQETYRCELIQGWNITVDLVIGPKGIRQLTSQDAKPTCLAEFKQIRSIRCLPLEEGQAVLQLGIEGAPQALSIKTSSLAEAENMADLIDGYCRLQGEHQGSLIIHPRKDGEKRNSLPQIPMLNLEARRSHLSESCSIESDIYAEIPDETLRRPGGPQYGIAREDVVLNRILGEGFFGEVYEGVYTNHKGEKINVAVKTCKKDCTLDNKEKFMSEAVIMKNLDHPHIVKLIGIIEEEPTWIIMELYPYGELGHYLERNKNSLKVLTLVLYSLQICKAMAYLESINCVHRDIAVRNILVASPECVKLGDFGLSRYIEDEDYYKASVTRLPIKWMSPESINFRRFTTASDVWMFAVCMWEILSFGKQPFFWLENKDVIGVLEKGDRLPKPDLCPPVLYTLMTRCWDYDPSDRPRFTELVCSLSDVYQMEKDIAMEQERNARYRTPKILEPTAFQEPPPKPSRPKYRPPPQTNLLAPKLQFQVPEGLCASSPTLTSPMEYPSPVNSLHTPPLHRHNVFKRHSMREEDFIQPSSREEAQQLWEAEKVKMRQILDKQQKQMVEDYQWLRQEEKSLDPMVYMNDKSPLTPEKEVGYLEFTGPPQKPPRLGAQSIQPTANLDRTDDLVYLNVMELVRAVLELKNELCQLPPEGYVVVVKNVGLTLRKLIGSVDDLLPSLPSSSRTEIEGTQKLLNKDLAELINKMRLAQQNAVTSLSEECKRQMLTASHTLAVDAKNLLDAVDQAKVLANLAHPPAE
CYP2C19 inh: blocks human cytochrome P450 2C19 | 96,000 tested, 21% active | CYP2C19 Supersomes, luciferin-H EGE luminescence, 30 min | P33261 | inhibition, % at 5 µM;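 active = CYP2C19 inhibition above a set limit at 5 µM in the primary screen, cut at about 50% in these data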
Of the large screens only hits and unclear results are named; the others gave an inactive call.

COc1ccc(CCN2CCC(Nc3nc4ccccc4n3Cc3ccc(F)cc3)CC2)cc1	Cav32 inh -4.96 (no result: CYP2C9 act, CYP2C9 inhib, CYP2C19 act, PTK2B oligo ant, CYP2C19 inh)
COc1ccc(-n2nnnc2SCC(=O)NCc2ccco2)cc1OC	CYP2C9 act 2.2
CCn1c(=O)n(CC)c2cc(S(=O)(=O)Nc3c(C)cccc3C)ccc21	CYP2C9 inhib 66.7, CYP2C19 inh 93.8 (no result: PTK2B oligo ant)
Cc1cc(Nc2ccc(Br)cc2F)n2nc(C)nc2n1	none (no result: CYP2C9 act, CYP2C9 inhib, CYP2C19 act, PTK2B oligo ant, CYP2C19 inh)
COc1ccc(CCNC(=O)CN2CCC(C)CC2)cc1OC	none
CCn1c(Cc2ccccc2)nnc1SCC(=O)Nc1ccccc1N1CCOCC1	none (no result: CYP2C9 act, CYP2C9 inhib, CYP2C19 act, CYP2C19 inh)
CC(C)CCn1c(NCCc2ccccc2)nc2c1c(=O)n(C)c(=O)n2C	none (no result: CYP2C9 act, CYP2C9 inhib, CYP2C19 act, PTK2B oligo ant, CYP2C19 inh)
CC(C)CO/C(=N/S(=O)(=O)c1ccccc1)c1ccccc1	Cav32 inh -4.1, CYP2C9 inhib 78, CYP2C19 inh 76
Cn1c(=O)n(Cc2ccc(F)cc2)c(=O)c2c1nc1n2CCCN1Cc1ccccc1	CYP2C9 inhib 85.9, CYP2C19 inh 96.0
CC(=O)N1C(=O)C2(C(C#N)=C(N)Oc3c2c(C)nn3-c2ccccc2)c2ccccc21 (stereo not drawn)	CYP2C9 inhib 81
CCOC(=O)Cn1c(=O)c2c(nc(Br)n2Cc2ccc(Cl)cc2)n(C)c1=O	CYP2C9 inhib 56 (no result: PTK2B oligo ant)
CN(C(=O)c1ccncc1)c1nnc(-c2ccccn2)s1	CYP2C9 inhib 98.6, CYP2C19 inh 81.2
COc1ccc(OC)c(C2=Nn3c(nnc3-c3cc(OC)c(OC)c(OC)c3)SC2)c1	CYP2C9 inhib 88.5, PTK2B oligo ant -3.07, CYP2C19 inh 60.0
CCc1c(C)nc(N)n2c(SCC(=O)N3CCN(c4ccccc4OC)CC3)nnc12	none (no result: Cav32 inh, PTK2B oligo ant)
CCOc1ccc(NC(=O)c2ccccc2OCC(=O)c2ccc(C)cc2)cc1	none
Nn1c(SCc2nc3ccccc3[nH]2)nnc1-c1ccccc1	none
Cc1ccc(-n2ncc3c(=O)n(CC(=O)NCc4ccco4)cnc32)cc1C	none (no result: PTK2B oligo ant)
COCCn1nnnc1C(c1ccccn1)N1CCN(c2cc(Cl)ccc2C)CC1 (stereo not drawn)	none
COc1ccccc1N1CCN(C(c2cc3ccc(C)cc3[nH]c2=O)c2nnnn2C2CCCC2)CC1 (stereo not drawn)	CYP2C9 inhib 91, CYP2C19 inh 72
O=C(O)CCCC(=O)Nc1ccc(Br)cc1C(=O)O	none (no result: CYP2C9 act, CYP2C9 inhib, CYP2C19 act, CYP2C19 inh)
CCn1c(SCC(N)=O)nc2c1c(=O)n(C)c(=O)n2C	none
OCCCn1c(CCNc2nc(-c3ccc(F)cc3)cs2)nc2cc(C(F)(F)F)ccc21	none (no result: CYP2C9 act, CYP2C9 inhib, CYP2C19 act, PTK2B oligo ant, CYP2C19 inh)
Cc1cc(C)nc(N(C#N)CCOc2ccccc2)n1	none
CCN(C(=O)c1cc(Cl)ccc1OC)c1ccccc1C	none (no result: CYP2C9 act, CYP2C9 inhib, CYP2C19 act, CYP2C19 inh)
Cc1ccc(-n2c(N)c(C(=O)NCc3ccco3)sc2=S)cc1	none
CCCC/C(O)=C1\C(=O)CC(C)(C)CC1=Nc1ccc(OC)cc1	CYP2C19 inh 56.6
CC(=O)N(Cc1cc2ccc(C)c(C)c2n2nnnc12)C1CCCC1	none (no result: Cav32 inh, PTK2B oligo ant)
COc1cccc(-c2nn(-c3ccccc3)cc2C(=O)Nc2nccs2)c1	Cav32 inh -5.21, PTK2B oligo ant -3.65
COc1ccc(N2CCN(Cc3cc(=O)oc4ccc(C)cc34)CC2)cc1	none
COCc1cc(=O)[nH]c(Sc2c(-c3ccccc3)c3ccc(Cl)cc3[nH]c2=O)n1	none (no result: CYP2C9 act, Cav32 inh, CYP2C9 inhib, CYP2C19 act, CYP2C19 inh)
O=C(Nc1ccc(OC(=O)c2ccncc2)cc1)c1ccncc1	none
CSc1cccc(-n2cc(-c3ccc4c(c3)OCO4)[nH]c2=O)c1	none
Cn1ncc2nc[nH]c(=O)c21	CYP2C19 inh 50
CN(C)S(=O)(=O)c1cccc(C(=O)NC2CCCc3ccccc32)c1 (stereo not drawn)	none
CN(C)C(C(=O)NC1CCCCC1)c1ccc(Cl)cc1 (stereo not drawn)	CYP2C19 inh 56.1
Cc1cccc(C)c1NC(=O)CSc1nc2ccccc2c(=O)[nH]1	none
CCOC(=O)c1c(C)c(C(=O)N2CCCCCC2)c(C)n1CC	CYP2C19 inh 66.9
CCOC(=O)c1c(NC(=O)CSc2nnnn2-c2ccccc2)sc2c1CCC(C)C2 (stereo not drawn)	CYP2C9 inhib 80.7
Cc1ccc(C#N)c(SCc2nnc(-c3ccc(Cl)cc3)o2)n1	none (no result: CYP2C9 act, Cav32 inh, CYP2C9 inhib, CYP2C19 act, CYP2C19 inh)
CC1(C)CC2CC(C)(CN2C(=O)COC(=O)c2ccc(Cl)c(N)c2)C1 (stereo not drawn)	Cav32 inh -6.45
CN(C)c1cccc(C(=O)OCC(=O)NCc2ccco2)c1	none (no result: CYP2C9 act, CYP2C9 inhib, CYP2C19 act, CYP2C19 inh)
Cc1[nH]c2ccccc2c1[C@H]1[C@@H](CC#N)C1(C)C	none
CCCS(=O)(=O)N1CCCC(C(=O)NCCc2ccc(OC)c(OC)c2)C1 (stereo not drawn)	none
C=CCn1c(=O)c2ccccc2n2c(SCc3c(C(=O)OCC)oc4ccccc34)nnc12	CYP2C9 inhib 60, CYP2C19 inh 59
COc1ccccc1N(CC(=O)NC1CCCCC1)C(=O)CCC(=O)Nc1ccccn1	CYP2C9 inhib 60.3, CYP2C19 inh 64.1
Cc1ccc(S(=O)(=O)n2c(=O)oc3ccccc32)cc1	none (no result: CYP2C9 act, CYP2C9 inhib, CYP2C19 act, PTK2B oligo ant, CYP2C19 inh)
C=CCN=C1SC(C)C(=O)N1S(=O)(=O)c1ccccc1 (stereo not drawn)	CYP2C19 inh 73
Cn1c(CCCCCN)nc2ccccc21	CYP2C9 inhib 63.3
O=C(OCC(=O)N1CCc2ccccc21)c1cccnc1Cl	none
NC(=O)CSc1nc2ccccc2c(=O)n1Cc1ccco1	none (no result: CYP2C9 act, CYP2C9 inhib, CYP2C19 act, CYP2C19 inh)
O=C(Oc1ccc2c(c1)OCO2)c1ccncc1	CYP2C9 inhib 65, CYP2C19 inh 82
Cc1cc(NC(=O)c2ccc3c(c2)C(=O)N(C2CCCCC2)C3=O)no1	none
CCOc1ccc(CN2C(=O)c3ccccc3C2C(=O)NCc2cccnc2)cc1 (stereo not drawn)	none
Cc1ccc(O)c(CNc2ccccn2)c1	CYP2C19 inh 67.0
O=C1CCc2cc(S(=O)(=O)N3CCC(C(=O)NCc4ccccn4)CC3)ccc2N1	none (no result: Cav32 inh, PTK2B oligo ant)
Cc1ccc(N2C(=O)C(c3c(C)[nH]n(-c4ccccc4)c3=O)(C(F)(F)F)C3=C2CC(C)(C)CC3=O)cc1 (stereo not drawn)	none
CC1=C(C)CS(=O)N(S(=O)(=O)c2ccccc2)C1 (stereo not drawn)	Cav32 inh -7.88
Cn1c(=O)oc2cc(S(=O)(=O)NCc3ccncc3)ccc21	CYP2C9 inhib 80.9, CYP2C19 inh 97.8
CC(C)(C)C(=O)Cn1c(=N)n(Cc2ccccc2Cl)c2ccccc21	Cav32 inh -4.98
CS(=O)(=O)N(CC(=O)O)c1ccc(Oc2ccccc2)cc1	none
Cc1ccc2nc(SCC(=O)NCc3cccs3)c(C#N)cc2c1	none
CC(C)OCCCNc1ncnc2c1[nH]c1ccccc12	none
N#Cc1c(N)nc2c(c1-c1ccc3c(c1)OCO3)CCCCCC2	none
CCOC(=O)c1ccccc1NC(=O)C1COc2ccccc2O1 (stereo not drawn)	CYP2C19 inh 86.7
CS(C)(=O)=NS(=O)(=O)c1ccc(Cl)cc1	none
COc1ccc2c(c1)N(C(=O)CN1C(=O)C3CCCCC3C1=O)C(C)(C)C=C2C (stereo not drawn)	none (no result: CYP2C9 act, CYP2C9 inhib, CYP2C19 act, CYP2C19 inh)
CCOc1ccc(-c2nc(CSCC(=O)N3CCN(C(=O)c4ccco4)CC3)c(C)o2)cc1	CYP2C9 inhib 80.2 (no result: PTK2B oligo ant)
